PubChem BioAssay AID1745853 (National Center for Advancing Translational Sciences (NCATS), 2022)
Several values for one entry are separate records, joined by “and”; a condition that tells them apart may be missing. Equal values may be shown once. Among all 25,000 compounds or so, about 970 (3.9%) were called active. Not shown: some 8% with an inconclusive outcome. No rule for the calls is given here. For the sample, actives were picked, then their nearest neighbours and some compounds at random.

Tests used:
Assay in all cases: Primary Screen for Target Class Profiling of Small Molecule Inhibitors of Methyltransferases
[1] = biological target: Catechol O-methyltransferase (Homo sapiens) (UniProt P21964); details: purified enzyme, MTase-Glo SAH luminescence; activity change, negative = inhibition: at 40 µM, stronger effect = lower value; outcome: 40 uM
Text: (§1) PI: Matthew D. Hall Ph.D. and Quinlin M. Hanson Ph.D.
(§2) National Center for Advancing Translational Sciences (NCATS)
(§3) National Institute of Health (NIH), Rockville, MD
(§4) Target class profiling (TCP) is a chemical biology approach amenable to investigating understudied biological targets. TCP is achieved by developing a generalizable assay platform and applying it to screen a curated set of compound libraries against representative members of a target class. Small molecule methyltransferases (SMMTase) are a subclass of methyltransferase that act on metabolites to modulate signaling pathways, metabolize xenobiotics, or balance the available methyl pool. We screened four curated libraries totaling 27,574 unique compounds against the SMMTases nicotinamide N-methyltransferase (NNMT), phenylethanolamine N-methyltransferase (PNMT), histamine N-methyltransferase (HNMT), glycine N-methyltransferase (GNMT), catechol O-methyltransferase (COMT), and guanidinoacetate N-methyltransferase (GAMT). The data generated by this TCP can be leveraged for informed tool molecule development. For example, in the associated publication we identified a chemotype of HNMT-selective inhibitors. Additionally, we identified a putative SMMTase-selective inhibitor with potential as a tool molecule for studying broader methyltransferase biology.
(§5) High-through put screening assays were developed at the National Center for Advancing Translational Science (NCATS) for the enzymes NNMT, PNMT, HNMT, GNMT, COMT, and GAMT. Enzymatic activity was measured as a function of SAM cofactor conversion using the MTase Glo kit (Promega) for all enzymes. All assays were performed in 1536-well format with substrates and SAM concentrations at KM values. Enzyme concentration and assay timing were optimized for 10-20% SAM conversion. Initial screening of 27,574 compounds was done as single-point assays using the highest compound concentration (40 uM). […] These compounds were replated in 11-point dose response and assayed against NNMT, PNMT, HNMT, GNMT, COMT, GAMT, and a counter-assay. The IC50 and efficacy (maximal response) values were determined for each dose-response curve. These values are also accounted for in the area under the curve (AUC) values.
(§6) PROTOCOL TABLE (as described by Inglese J, Shamu CE and Guy RK. 2007)
(§7) SEQUENCE No. (e.g., 1, 2, 3, etc.); […] (e.g., Cells, Incubation, Reagent, etc.); VALUE; DESCRIPTION.
(§8) 1; Reagent; 2 uL; SMMTase Enzyme (2x) in reaction buffer, columns 1- 48.
(§9) 2; Reagent; 1 uL; SAM (4x) in reaction buffer, columns 1-48.
(§10) 3; Controls; 23 nL; DMSO in column 4; sinefungin in DMSO (0 uM - 40 uM) in 7-point 1:2 dilution series (n = 2) in column 2.
(§11) 4; Compounds; 23 nL; Columns 5-48.
(§12) 5; Reagent; 1 uL; Substrate (4x) in reaction buffer, columns 2-48.
(§13) 6; Time; 20-30 min; Incubation.
(§14) 7; Reagent; 1 uL; MTase-Glo reagent (5X), columns 1-48.
(§15) 8; Time; 30 min; Incubation.
(§16) 9; Reagent; 5 uL; MTase-Glo Detection reagent, columns 1-48.
(§17) 10; Time; 30 min; Incubation, luminescence evolution.
(§18) 11; Detection; Luminescence; ViewLux uHTS Microplate Imager (PerkinElmer).
(§19) NOTES (numbers refer to Sequence numbers above)
(§20) 1, 2, 5. White Medium Binding Greiner 1536-well plates (Cat #789175-F, Greiner Bio-One, Monroe, NC); Reaction buffer: 50 mM Tris, pH 8.0, 3 mM MgCl2, 1 mM EDTA, 50 mM NaCl, 1 mM DTT, and 0.1 mg/mL BSA. Evaporation was prevented by covering assay plates with metal lids containing holes to allow gas diffusion.
(§21) 1. Six SMMTase were profiled: HNMT, GNMT, PNMT, COMT, NNMT, GAMT
(§22) 5. The corresponding substrate was used for each enzyme: HNMT - 5.3 uM Histamine; GNMT - >500 uM Glycine; PNMT - 16.2 uM Norephinephrine; COMT - 13.7 uM Norephinephrine; NNMT - 3.8 uM Nicotinamide; GAMT - 2.5 uM Guanidinoacetate.6, 8, 10. Room temperature
(§23) 6. Final reaction conditions: 10 nM COMT, 5 uM SAM, 15 uM norepinephrine, 50 mM Tris, pH 8.0, 3 mM MgCl2, 1 mM EDTA, 50 mM NaCl, 1 mM DTT, and 0.1 mg/mL BSA; refer to tables 2 and S1 for specific timing.
8. […]

[2] = biological target: Glycine N-methyltransferase (Homo sapiens) (UniProt Q14749); details: purified enzyme, MTase-Glo SAH luminescence; measured here: GNMT inhibition; at 40 µM; stronger effect = lower value
Text: as §1, §2, §3, §4, §5, §6, §7, §8, §9, §10, §11, §12, §13, §14, §15, §16, §17, §18, §19, §20, §21, §22, §23
8. […]

[3] = biological target: Guanidinoacetate N-methyltransferase (Homo sapiens) (UniProt Q14353); details: purified enzyme, MTase-Glo SAH luminescence; measured here: GAMT inhibition; at 40 µM; stronger effect = lower value
Text: as §1, §2, §3, §4, §5, §6, §7, §8, §9, §10, §11, §12, §13, §14, §15, §16, §17, §18, §19, §20, §21, §22, §23
8. […]

[4] = biological target: Histamine N-methyltransferase (Homo sapiens) (UniProt P50135); details: purified enzyme, MTase-Glo SAH luminescence; measured here: HNMT inhibition; at 40 µM; stronger effect = lower value
Text: as §1, §2, §3, §4, §5, §6, §7, §8, §9, §10, §11, §12, §13, §14, §15, §16, §17, §18, §19, §20, §21, §22, §23
8. […]

[5] = biological target: Nicotinamide N-methyltransferase (Homo sapiens) (UniProt P40261); details: purified enzyme, MTase-Glo SAH luminescence; measured here: NNMT inhibition; at 40 µM; stronger effect = lower value
Text: as §1, §2, §3, §4, §5, §6, §7, §8, §9, §10, §11, §12, §13, §14, §15, §16, §17, §18, §19, §20, §21, §22, §23
8. […]

[6] = biological target: Phenylethanolamine N-methyltransferase (Homo sapiens) (UniProt P11086); details: purified enzyme, MTase-Glo SAH luminescence; measured here: PNMT inhibition; at 40 µM; stronger effect = lower value
Text: as §1, §2, §3, §4, §5, §6, §7, §8, §9, §10, §11, §12, §13, §14, §15, §16, §17, §18, §19, §20, §21, §22, §23
8. […]
% is scaled to controls: 0 for no effect and ±100 for the full control effect.

Sequence of Catechol O-methyltransferase (Homo sapiens) (P21964 whole entry, looked up): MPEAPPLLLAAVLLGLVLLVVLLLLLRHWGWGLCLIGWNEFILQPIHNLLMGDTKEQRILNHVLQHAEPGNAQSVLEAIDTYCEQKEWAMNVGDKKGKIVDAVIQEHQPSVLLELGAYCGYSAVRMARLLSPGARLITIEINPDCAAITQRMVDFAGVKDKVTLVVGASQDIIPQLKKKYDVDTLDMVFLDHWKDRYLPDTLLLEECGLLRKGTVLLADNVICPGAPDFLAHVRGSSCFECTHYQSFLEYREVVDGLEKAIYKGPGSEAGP
Sequence of Nicotinamide N-methyltransferase (Homo sapiens) (P40261 whole entry, looked up): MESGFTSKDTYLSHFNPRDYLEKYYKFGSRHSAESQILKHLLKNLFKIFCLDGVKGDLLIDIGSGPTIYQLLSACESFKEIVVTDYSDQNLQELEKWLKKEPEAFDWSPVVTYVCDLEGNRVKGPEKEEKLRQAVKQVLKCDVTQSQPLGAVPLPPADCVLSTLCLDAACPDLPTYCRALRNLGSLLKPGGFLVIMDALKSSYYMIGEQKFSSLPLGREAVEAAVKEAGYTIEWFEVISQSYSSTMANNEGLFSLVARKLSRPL
Sequence of Phenylethanolamine N-methyltransferase (Homo sapiens) (P11086 whole entry, looked up): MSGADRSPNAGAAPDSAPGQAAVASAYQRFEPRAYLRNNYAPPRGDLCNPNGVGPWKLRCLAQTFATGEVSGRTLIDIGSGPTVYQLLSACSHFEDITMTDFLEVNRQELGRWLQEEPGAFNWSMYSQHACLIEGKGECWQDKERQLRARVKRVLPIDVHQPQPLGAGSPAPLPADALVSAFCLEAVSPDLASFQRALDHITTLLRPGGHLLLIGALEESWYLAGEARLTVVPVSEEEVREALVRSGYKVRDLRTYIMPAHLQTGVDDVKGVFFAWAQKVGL
Sequence of Histamine N-methyltransferase (Homo sapiens) (P50135 whole entry, looked up): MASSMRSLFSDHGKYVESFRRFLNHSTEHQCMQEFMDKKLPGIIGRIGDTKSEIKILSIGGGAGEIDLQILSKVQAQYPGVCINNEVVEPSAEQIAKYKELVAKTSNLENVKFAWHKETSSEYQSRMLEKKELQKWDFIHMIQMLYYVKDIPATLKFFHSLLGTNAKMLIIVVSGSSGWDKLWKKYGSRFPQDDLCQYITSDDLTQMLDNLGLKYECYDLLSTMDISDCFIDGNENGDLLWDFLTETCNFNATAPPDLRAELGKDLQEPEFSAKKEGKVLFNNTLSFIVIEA
Sequence of Glycine N-methyltransferase (Homo sapiens) (Q14749 whole entry, looked up): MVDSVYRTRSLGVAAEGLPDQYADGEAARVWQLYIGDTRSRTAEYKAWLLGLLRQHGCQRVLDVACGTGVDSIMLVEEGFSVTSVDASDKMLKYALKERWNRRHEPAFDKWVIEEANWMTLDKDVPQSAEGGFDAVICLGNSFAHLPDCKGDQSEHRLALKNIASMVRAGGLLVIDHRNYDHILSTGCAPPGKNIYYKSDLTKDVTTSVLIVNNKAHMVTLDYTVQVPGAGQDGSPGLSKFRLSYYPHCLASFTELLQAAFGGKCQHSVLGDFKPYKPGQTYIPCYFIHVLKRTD

| SMILES | activity change, negative = inhibition [1] | activity change, negative = inhibition [2] | activity change, negative = inhibition [3] [%] | activity change, negative = inhibition [4] | activity change, negative = inhibition [5] | activity change, negative = inhibition [6] |
| --- | --- | --- | --- | --- | --- | --- |
| COc1ccc(C(=O)N2CCN(C(=O)N3CC4CC(C3)[C@H]3CCCC(=O)N3C4)CC2)c(OC)n1 (some centres not stated) | 1.98% (inactive) | -0.248% | 0.955 | 0.52% | -3.64% | 0.052% |
| CN1C(=O)C2(CCN(Cc3cccn3C)C2)c2ccccc21 (configuration not stated) | -4.01% (inactive) | -11.7% | -5.16 | -17.5% | -15.9% | -0.794% |
| CCCN1C(=O)c2cc(C(=O)NCc3cc(Br)ccc3OC)nn2CC1(C)C(=O)NC1CCCC1 (configuration not stated) | -2.6% (inactive) | -4.66% | -1.16 | -1.31% | -2.91% | -4.59% |
| CC(C)NC(=O)c1ccccc1OCC1CCCN(Cc2cccnc2)C1 (configuration not stated) | -0.392% (inactive) | -1.68% | -10.2 | -2.4% | -8.48% | -0.898% |
| Cn1c(=O)n(C)c2cc(Nc3nc4ccccc4nc3NS(=O)(=O)c3ccc(Cl)cc3)ccc21 | 3.8% (inactive) | 7.68% | -3.35 | -4.47% | 0.13% | -6.48% |
| Cc1ccc(COc2ccc3c(-c4ccccc4)cc(=O)oc3c2)cc1 | 1.55% (inactive) | -1.02% | 8.91 | 3.98% | 6.08% | -3.92% |
| Cc1cc2c(cc1S(=O)(=O)NCc1ccc3c(c1)OCO3)n(C)c(=O)n2C | 13.6% (inactive) | 12.8% | 1.49 | 9.41% | 2.71% | 6.83% |
| COc1ccc2cc3n(c2c1)CC(C)(C(=O)NC1CCCC1)N(CCc1ccc(SC)cc1)C3=O (configuration not stated) | -1.16% (inactive) | 0.148% | 0 | 3.11% | -0.661% | -4.18% |
| CC1CCCC(NC(=O)C2(C)Cn3c(cc4sccc43)C(=O)N2c2ccc(Cl)cc2)C1C (configuration not stated) | -1.19% (inactive) | -1.5% | 2.58 | -0.753% | 2.89% | -5.61% |
| CC1CCN(S(=O)(=O)c2ccc3c(ccn3CCC(=O)N3CCN(c4ccccn4)CC3)c2)CC1 | -2.75% (inactive) | -6.24% | -4.09 | -2.6% | -7.95% | -2.86% |
| CNC(=O)[C@@H]1CN(C(=O)c2ccc(OC)cc2C)C[C@H]1COC | -1.84% (inactive) | -2.55% | -4.79 | -1.32% | -3.85% | -0.512% |
| COc1ccccc1CN[C@H]1[C@H](O)[C@@H](N2CCN(c3ccccc3OC)CC2)[C@@H]2OC[C@H]1O2 | 1.34% (inactive) | -1.49% | -8.26 | 2.36% | -0.669% | 2.62% |
| Oc1cc2c(cc1O)CN(C(=S)NCCc1ccc(Cl)cc1)CCC2 | 143% (active) | -83% | 4.04 | -4.18% | -9.24% | 0.975% |
| C=Cc1ccc(Cn2nc3n(CC(C)C)c(=O)c4ccc(C(=O)NC(C)CC)cc4n3c2=O)cc1 (configuration not stated) | 2.79% (inactive) | 4.48% | 0 | 10.7% | -0.533% | 5.38% |
| COC1CCN(CC2CCCCCN2C(=O)NCc2ccc(F)cc2)CC1 (configuration not stated) | 0.269% (inactive) | -0.541% | -1.47 | 0.992% | 0.892% | -1.43% |
| CC(C)(C)c1ccc(S(=O)(=O)NCc2ccc(C(=O)Nc3cccnc3)cc2)cc1 | -2.26% (inactive) | -3.93% | -2.21 | -1.56% | -14.6% | -7.18% |
| O=C1Nc2ccc(O)cc2O[C@H]1O[C@@H]1O[C@H](CO)[C@@H](O)[C@H](O)[C@H]1O | 2.34% (inactive) | 1.1% | 7.9 | 2.99% | -5.97% | 2.07% |
| COc1ccc(OC)c(CCNC(=O)CCn2ccc3cc(S(=O)(=O)N4CCCC4)ccc32)c1 | 1.88% (inactive) | 1.91% | 4.56 | 3.65% | -0.408% | 0.497% |
| COc1c2c(c(C)c3c1C(=O)OC3)OC1(C)CC(O)C34OC(O)(CCC3(C)C1C2)OC4(C)C (configuration not stated) | -2.85% (inactive) | -1.14% | -7.45 | -0.188% | -20.3% | -0.001% |
| Cc1cc(Nc2cc(CN3CCOCC3)c3nc(C)c(Cc4ccc(Cl)cc4F)n3n2)n[nH]1 | -59.4% (active) and -59.9% (active) | -74.4% and -69.1% | -49 | -62.1% and -80.8% | -98.7% and -69.4% | -114% and -64.4% |
| CCOC(=O)c1cc(Nc2ccc(C(C)=O)cc2)c2cc(Cl)ccc2n1 | -3.11% (inactive) | -4.22% | 6.82 | 0.863% | 6.54% | -3.31% |
| O=C(N[C@@H]1CN(C2CCOCC2)CC[C@@H]1CO)c1ccccc1 | -14.8% (inactive) | -7.11% | -12.7 | -6.52% | -17.2% | -14.2% |
| C/C=C\NC(=O)C1NC(=O)C(CC(N)=O)NC(=O)C(NC(=O)C(=O)C(C)CC)Cc2ccc(O)c(c2)-c2cccc3c2NC(=O)C3(O)C1O (configuration not stated) | -7.46% (inactive) | -2.05% | -15.1 | -0.643% | -26.2% | -2.58% |
| COc1ccccc1-c1[nH]nc2ncc(C(=O)N3CCN(Cc4ccccc4)CC3)nc12 | -63.8% (active) | -70.9% | -63.7 | -73.4% | -59.4% | -76.7% |
| O=C(CCc1nnc2n(Cc3ccc(Cl)cc3)c(=O)c3ccccc3n12)N1CCN(c2ccccc2F)CC1 | -4.23% (inactive) | -7.84% | 3.64 | -1.5% | -3.97% | -4.97% |
| CSc1cccc(CN(C)Cc2cc3n(n2)CCNC3)c1 | -0.225% (inactive) | -1.46% | -2.55 | -2.05% | -2.62% | -8.63% |
| Cc1cnc(-c2ccncc2)n1CCN | -5.2% (inactive) | -4.08% | -7.5 | -1.23% | -6.93% | -8.39% |
